# About 1,100 (0.5%) of roughly 220,000 compounds were called active.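 The calls were made as follows: active = inhibition above about 30% (limit read from the data); inactive = the rest.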 Many of the other results were omitted from the sample, so actives are more common in it than they were.
# Molecular target: Neutrophil cytosol factor 1 (Homo sapiens) (UniProt P14598)
# Assay: p47phox/p22phox peptide binding inhibitors, primary screen, biochemical, uHTS, NADPH oxidase regulatory subunit (AID 1274);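 also: 0% = p47phox with labelled peptide and 100% = labelled peptide alone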
# Settings: fluorescence polarization, 2 h, at 24.7 µM, active compounds read high
# Neutrophil cytosol factor 1 (Homo sapiens), sequence (P14598 whole entry, looked up): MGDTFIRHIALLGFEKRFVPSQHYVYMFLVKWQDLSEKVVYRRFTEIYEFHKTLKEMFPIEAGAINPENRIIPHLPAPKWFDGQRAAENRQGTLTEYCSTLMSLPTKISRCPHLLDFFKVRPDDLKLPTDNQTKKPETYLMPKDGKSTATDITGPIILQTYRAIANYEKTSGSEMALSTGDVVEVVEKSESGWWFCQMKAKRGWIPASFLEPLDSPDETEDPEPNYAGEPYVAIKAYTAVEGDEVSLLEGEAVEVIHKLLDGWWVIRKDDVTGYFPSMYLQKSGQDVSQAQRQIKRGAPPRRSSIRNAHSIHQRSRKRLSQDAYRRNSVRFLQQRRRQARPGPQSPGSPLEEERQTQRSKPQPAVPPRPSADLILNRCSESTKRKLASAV
row,Compound,inhibition
1,Cc1ccc(Cc2c(C)nc3nc(SCC(=O)NCCN4CCOCC4)nn3c2C)cc1,2.55% (inactive)
2,CCOc1ccc(-n2c(O)c(/C=N/Nc3nnc(C)c(=O)[nH]3)c3ccccc3c2=O)cc1,-44.3% (inactive)
3,O=C(Cc1c(F)cccc1Cl)Nc1ncc([N+](=O)[O-])s1,-2.51% (inactive)
4,Cc1c(C(=O)OC(C)C)sc(NC(=O)c2cccnc2)c1C#N,-54.3% (inactive)
5,CC(C)(C)NC(=O)/C(=C/c1cccnc1)NC(=O)c1ccco1,-7.92% (inactive)
6,COC(C[C@@H](O)[C@H](C)[C@H](O)COCc1ccccc1)OC,-7.85% (inactive)
7,CC(C)(C)C(=O)OCc1nc(-c2ccc(O)c(O)c2)cs1,-9.67% (inactive)
8,O=c1[nH]c2ccccc2n2c(-c3ccccc3)nnc12,69.6% (active)
9,C[N+](C)(C)CCNC(=O)c1c(O)c2c([nH]c1=O)CCCC2,31.8% (active)
10,COc1cccc(-n2c(SCC(=O)c3c[nH]c4ccccc34)nc3ccccc3c2=O)c1,-14.5% (inactive)
11,O=C(O)C1=C[C@H](c2cccs2)C[C@H](OCCCCO)O1,-14.3% (inactive)
12,N=C(N)SCc1cccc2ccccc12,-8.51% (inactive)
13,O=C(O)CCc1nc2cc(Cl)ccc2n(Cc2ccccc2)c1=O,-13.1% (inactive)
14,NC(N)=N/N=C/c1ccc(Cl)c([N+](=O)[O-])c1,3.52% (inactive)
15,COc1cc(OC)c(OC)cc1/C=N/Nc1ncnc2c1[nH]c1ccc(C)cc12,34.2% (active)
16,c1csc(-c2nnc(COc3ncnc4sccc34)o2)c1,-9.61% (inactive)
17,O=C1/C(=C/c2cccs2)SC(=S)N1C1CCS(=O)(=O)C1 (stereo not drawn),136% (active)
18,Cc1ccc(S(=O)(=O)N(c2cccc(C)c2)C2CCS(=O)(=O)C2)cc1 (stereo not drawn),-5.65% (inactive)
19,CN1/C(=C\C(=O)c2cccnc2Cl)C(C)(C)c2ccccc21,-37.8% (inactive)
20,COc1ccc2oc(N)c(C=O)c(=O)c2c1,-6.85% (inactive)
21,O=C(Nc1ccc(S(=O)(=O)Nc2ncccn2)cc1)c1cncc(Br)c1,-1.88% (inactive)
22,C/C=C(\C)C(=O)N1CC2(CC(c3cccc(NC(=O)CCCCC)c3)=NO2)C[C@@H]1C(N)=O (stereo partly drawn),-4.05% (inactive)
23,COc1cccc(C(=O)Nc2ccc(N3CCCC3)cc2)c1,-24.3% (inactive)
24,CS(=O)(=O)N1CCc2cc(C(=O)Nc3ccccc3)ccc21,-4.32% (inactive)
25,Cc1ccc(S(=O)(=O)N(CC(=O)NN=C2CCN(C)CC2)c2ccc(F)cc2)cc1,37.2% (active)

row,Compound,inhibition
1,CCN(CC(=O)NCCc1ccccc1)S(=O)(=O)c1ccccc1,-6.19% (inactive)
2,CC(=O)NCCn1c(SCC(=O)Nc2ccc(C)cc2)nc2ccccc2c1=O,1.49% (inactive)
3,CCN(CC)N=Nc1cccc(NC(C)=O)c1,2.47% (inactive)
4,O=C(/C=C/c1ccccc1)Nc1nnc(SCC(=O)c2ccc3ccccc3c2)s1,-19.6% (inactive)
5,C=CCN1CC(C)/C(=N\O)CC1C (stereo not drawn),-0.6% (inactive)
6,Cc1ccc(C)c(CSc2nc(-c3ccco3)nc3c2c(=O)n(C)c(=O)n3C)c1,-1.58% (inactive)
7,CC1CN(S(=O)(=O)c2ccc(C(=O)Nc3sccc3C(N)=O)cc2)CC(C)O1 (stereo not drawn),-4.8% (inactive)
8,Cc1ncn2cc(-c3ccc(Cl)cc3Cl)[nH]c(=O)c12,0.92% (inactive)
9,Cc1cc(C)c2nc(SCCC#N)nc(C)c2c1,1.52% (inactive)
10,COc1cc(OC)cc(-c2nc3ccccc3c(=O)n2NC(=O)c2cccnc2Cl)c1,-17.9% (inactive)
11,CC1Cc2ccccc2N1C(=O)CSc1nnc(C2CC2)n1C (stereo not drawn),-12.6% (inactive)
12,O=c1[nH]c(=S)[nH]c2[nH]c(=S)[nH]c12,32.1% (active)
13,CC1CCC(NC(=O)c2ccc(N3CCCC3=O)cc2)CC1 (stereo not drawn),-4.19% (inactive)
14,NC(=O)NC(=O)CSc1nc2cc([N+](=O)[O-])ccc2n1-c1cccc(C(F)(F)F)c1,-1.12% (inactive)
15,COc1ccc(NC(=O)CCN2CCCC2)c(OC)c1,-2.15% (inactive)
16,O=C(Nc1ccc(Br)cn1)C1CCN(S(=O)(=O)c2cccs2)CC1,-5.24% (inactive)
17,CCOc1cc(NC(=O)c2ccco2)c(OCC)cc1NC(=O)COc1ccccc1,35.5% (active)
18,Cc1ccc(-c2nn(-c3cccc(F)c3)cc2CNCCc2ccncc2)o1,-21.2% (inactive)
19,CC(=O)Nc1cccc(Oc2cc(C#N)c(C#N)cc2N2CCOCC2)c1,-5.37% (inactive)
20,CSc1sc(C)cc1C1C(C#N)=C(N)N(c2cccnc2)C2=C1C(=O)CCC2 (stereo not drawn),40.6% (active)
21,O=C(c1cnn2ccccc12)N1CCc2ccccc21,-1.85% (inactive)
22,CN1CCN(CCCCOc2ccccc2-c2ccccc2)CC1,-0.29% (inactive)
23,Cc1ccc(O)c(NC(=S)NC(=O)COc2ccc(Br)cc2)c1,-10.4% (inactive)
24,O=C(COC(=O)c1ccc(F)cc1F)Nc1ncccn1,-18.8% (inactive)
25,CC1(C)CC(=O)C=C(N2CCCC2)C1,-17.5% (inactive)

row,Compound,inhibition
1,CCOC(=O)N1CCC(NC(=O)C(NS(=O)(=O)c2ccc3c(c2)CCN3C(=O)CC)C(C)C)CC1 (stereo not drawn),2.67% (inactive)
2,CC(C)=CCCC1(C)C=Cc2c(ccc3c2[nH]c2cc(O)c(C)cc23)O1 (stereo not drawn),-11.9% (inactive)
3,C=CCOc1c(Br)cc(/C=N\n2nnnc2N)cc1OC,2.05% (inactive)
4,Cc1cc(C)n2nc(SCC(N)=O)nc2n1,-2.75% (inactive)
5,O=C(CSc1ccc2nnc(-c3ccccc3)n2n1)N1CCCc2ccccc21,9.14% (inactive)
6,Oc1oc(-c2ccccc2Br)nc1/C=N/c1ccccn1,-6.08% (inactive)
7,CCOC(=O)Cn1c(=O)oc2cc(S(=O)(=O)NCC3CCCO3)ccc21 (stereo not drawn),-8.76% (inactive)
8,Cc1nc2ncnn2c(C)c1CCC(=O)N1CCN(C(=O)c2ccco2)CC1,2.67% (inactive)
9,CCOC(=O)Cn1nnnc1C,6.81% (inactive)
10,COc1cccc(OCC(=O)NNC(=O)c2cnccn2)c1,-5.83% (inactive)
11,COC(=O)c1sc(NC(=S)NC(=O)c2ccc(C)cc2)nc1C,-24.1% (inactive)
12,CSC1=NC2(C)CCCCC2C12C=CC(=O)C=C2 (stereo not drawn),12.3% (inactive)
13,COc1ccc(C(=O)O/N=C(\N)Cc2ccc(Cl)cc2Cl)cc1OC,-5.94% (inactive)
14,CCOc1cc(/C=C(/C#N)c2ccc(Cl)cc2)cc(Cl)c1OCC(=O)O,-9.24% (inactive)
15,CCN(CC)CC(=O)c1c[nH]c2ccc(OC)cc12,68.2% (active)
16,COc1ccc(C2(CNC(=O)Cc3ccc(OC)c(OC)c3)CCCC2)cc1,10.1% (inactive)
17,CC(=O)c1c(C)[nH]c(C(=O)Nc2cc(S(=O)(=O)N(C)C)ccc2C)c1C,-11.1% (inactive)
18,O=C(CCc1ccccc1)Nc1ncc([N+](=O)[O-])s1,41.8% (active)
19,CC1=NN(C(=O)c2ccc(Br)cc2)C(O)(c2ccccc2)C1 (stereo not drawn),40.2% (active)
20,CCOC(=O)CC1C(=O)NCCN1c1nc2c(C)cccn2c(=O)c1/C=C1\SC(=S)N(C(C)CC)C1=O (stereo not drawn),-73.3% (inactive)
21,O=c1[nH]c2cccnc2n1-c1ccc([N+](=O)[O-])cc1,3.76% (inactive)
22,CC/C(O)=N\S(=O)(=O)c1ccc(N=NN(C)C)cc1,-7.34% (inactive)
23,Cc1cc(C)n2nc(SCC(=O)NC(=O)NCc3ccco3)nc2n1,65.5% (active)
24,COc1ccc(-c2ccnc(SCC(=O)N3CCOCC3)n2)cc1,-7.88% (inactive)
25,CCOc1ccc(C(=O)NCCCN2CCCC2=O)cc1,-1.06% (inactive)

row,Compound,inhibition
1,COc1ccc2oc(-c3cccc(NC(=O)CSc4ccc(Cl)cc4)c3)nc2c1,152% (active)
2,O=C(Nc1cccc(NC(=O)c2ccco2)c1)c1cnccn1,-22.1% (inactive)
3,CC(C)CCN1NC2(CCC(C)CC2)NC1=S (stereo not drawn),-4.38% (inactive)
4,O=C(NCc1cc(C(F)(F)F)cc(C(F)(F)F)c1)C1CC(c2cccc(F)c2)=NO1 (stereo not drawn),-5.46% (inactive)
5,CCN(CC)CCn1cnc2c1c(=O)n(CCOC(=O)c1cc(OC)c(OC)c(OC)c1)c(=O)n2C,-17% (inactive)
6,CCc1ccc[n+](-c2nc([O-])sc2C=O)c1,-6.22% (inactive)
7,COc1ccccc1C1/C(=C(/O)c2ccc(C)cc2)C(=O)C(=O)N1Cc1ccco1 (stereo not drawn),-0.55% (inactive)
8,CCOC(=O)C1CCN(c2ncnc3c2c(-c2ccccc2)cn3-c2ccc(C)cc2)CC1,-0.04% (inactive)
9,Cc1ccnc(N2CCC(C(=O)NC3CCCCCC3)CC2)n1,-2.85% (inactive)
10,COCCN1C=C2C(=O)C(C)(OC(=O)C3CCCC3)C(=O)C=C2C=C1c1ccsc1 (stereo not drawn),0.87% (inactive)
11,CC(=O)NCCc1ccc(S(=O)(=O)N(C)C2CCS(=O)(=O)C2)cc1 (stereo not drawn),32.2% (active)
12,NC(N)=N/N=C/c1ccc(OCc2ccc(Cl)cc2Cl)cc1,103% (active)
13,Oc1ccc2ccccc2c1N=Nc1nccs1,59.9% (active)
14,COC(=O)Cc1c(O)ccn(Cc2cccc(C(F)(F)F)c2)c1=O,-10.6% (inactive)
15,O=C1/C(=C/c2coc3ccc(O)cc3c2=O)SC(=S)N1c1ccccc1,-31.6% (inactive)
16,CCNc1ccc(C(=O)OCC(=O)N2c3ccccc3NC(=O)C2(C)C)cc1[N+](=O)[O-],-6.42% (inactive)
17,COc1cc(N2CCCC2)c(OC)cc1/C=C(/C#N)c1cccc(Br)c1,41.6% (active)
18,Nc1nnn(CC(=O)N/N=C/c2ccc(O)cc2)n1,-6.45% (inactive)
19,CCOC(=O)N1CCN(CCC(=O)Nc2cc(OC)ccc2OC)CC1,3.79% (inactive)
20,CCCSc1ncccc1C(=O)O,-1.29% (inactive)
21,Cc1cc(=O)[nH]c(=S)[nH]1,-3.01% (inactive)
22,Cc1nc2nc(SCC(=O)NCc3ccco3)nn2c(C)c1Cc1ccccc1,39.5% (active)
23,Cc1c(C(=O)N(Cc2ccccc2)Cc2cccnc2)cnn1-c1ccc(F)cc1,-0.45% (inactive)

# — PubChem BioAssay AID1274 (Emory University Molecular Libraries Screening Center, 2008)
